High-throughput results deposited in PubChem by National Center for Advancing Translational Sciences (NCATS).
JMJD2A Tudor inh – qHTS Assay for Inhibitors of JMJD2A-Tudor Domain | Lysine-specific demethylase 4A (Homo sapiens), O75164 | AlphaScreen JMJD2A-Tudor / H3K4me3 peptide binding | Potency, µM (series often up to 114 µM), inactives show top-dose activity change, negative = inhibition, actives largely listed as inhibitors | 4.4% of 390,000 active | AID 504339, 2011; note: potency is the fitted concentration of half-maximal effect; % is set by controls: 0 for no effect and ±100 for the full control effect; nearly all actives have a fitted effect of over 50% in size
Target sequence (O75164 whole entry, looked up, the tested form may be a part): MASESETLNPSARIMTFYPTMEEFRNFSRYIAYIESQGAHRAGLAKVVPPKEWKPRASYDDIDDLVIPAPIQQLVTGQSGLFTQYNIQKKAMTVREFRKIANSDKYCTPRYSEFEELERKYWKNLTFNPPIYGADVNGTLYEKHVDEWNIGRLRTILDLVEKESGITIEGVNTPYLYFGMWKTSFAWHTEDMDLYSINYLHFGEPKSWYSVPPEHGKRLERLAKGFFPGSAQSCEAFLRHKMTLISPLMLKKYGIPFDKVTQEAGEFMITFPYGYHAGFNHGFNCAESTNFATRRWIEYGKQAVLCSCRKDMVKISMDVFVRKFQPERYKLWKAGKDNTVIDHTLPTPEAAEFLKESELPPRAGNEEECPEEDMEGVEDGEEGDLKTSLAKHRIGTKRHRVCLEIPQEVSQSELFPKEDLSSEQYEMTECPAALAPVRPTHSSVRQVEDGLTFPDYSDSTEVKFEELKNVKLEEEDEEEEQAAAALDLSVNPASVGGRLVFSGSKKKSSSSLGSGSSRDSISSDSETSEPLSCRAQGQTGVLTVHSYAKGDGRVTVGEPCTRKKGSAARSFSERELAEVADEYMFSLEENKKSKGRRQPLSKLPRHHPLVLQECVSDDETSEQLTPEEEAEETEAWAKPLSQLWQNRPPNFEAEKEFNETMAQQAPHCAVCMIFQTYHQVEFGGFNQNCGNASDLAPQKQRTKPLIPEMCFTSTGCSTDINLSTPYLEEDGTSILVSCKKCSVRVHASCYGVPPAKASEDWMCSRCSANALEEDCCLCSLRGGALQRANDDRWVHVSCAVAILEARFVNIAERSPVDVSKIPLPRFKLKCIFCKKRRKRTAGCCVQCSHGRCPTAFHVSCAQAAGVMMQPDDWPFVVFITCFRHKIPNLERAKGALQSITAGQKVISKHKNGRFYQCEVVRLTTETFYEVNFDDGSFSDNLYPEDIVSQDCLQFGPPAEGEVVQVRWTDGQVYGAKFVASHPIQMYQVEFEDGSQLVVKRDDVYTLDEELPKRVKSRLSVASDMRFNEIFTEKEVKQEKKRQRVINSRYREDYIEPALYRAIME
G9a block – qHTS Assay for Inhibitors of Histone Lysine Methyltransferase G9a; Potency, µM (series often up to 102 µM), inactives show at the highest dose activity, negative = inhibition, hits mostly inhibitors; Histone-lysine N-methyltransferase EHMT2 (Homo sapiens), Q96KQ7; G9a H3K9 monomethylation, AlphaScreen, 2 h; 8.8% of 350,000 active; AID 504332, 2011; note: potency is the fitted concentration of half-maximal effect; % is set by controls: 0 for no effect and ±100 for the full control effect; nearly all actives have a fitted effect of over 75% in size
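Compounds were preincubated with 20 nM G9a for 15 min, after which biotinylated H3K9 peptide (500 nM) and SAM (20 uM) started a 2 h room-temperature reaction. Monomethylated product was quantified by antibody-based AlphaScreen chemiluminescence.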
BAZ2B inh – qHTS Assay for Inhibitors of BAZ2B | AID 504333, 2011 | Bromodomain adjacent to zinc finger domain protein 2B (Homo sapiens), Q9UIF8 | Potency, µM (doses to about 114 µM), for inactives: top-dose activity change, negative = inhibition, most hits filed as inhibitors | AlphaScreen BAZ2B-H3K14Ac peptide displacement | 4.4% of 360,000 active; note: potency is the fitted concentration of half-maximal effect; % is set by controls: 0 for no effect and ±100 for the full control effect; nearly all actives have a fitted effect of over 60% in size
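AlphaScreen luminescence quantifies BAZ2B engagement of H3K14Ac peptide; the protein and biotinylated peptide are both at 50 nM final, buffer PBS pH 7.4 with 0.01% Tween-20, all steps at room temperature.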
Six1-Eya2 inh – qHTS Assay for Inhibitors of the Six1/Eya2 Interaction; Homeobox protein SIX1 (Homo sapiens) + Protein phosphatase EYA2 (Homo sapiens), …; AlphaScreen GST-Six1/His-Eya2 binding, biochemical; active compounds read low; activity change, % (concentration not given with the values); 0.56% of 360,000 active; AID 651725, 2012; in the data active = activity change below about -65%; inconclusive = mostly about -30% to -63%; note: % is set by controls: 0 for no effect and ±100 for the full control effect
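AlphaScreen luminescence read after one hour at 37 °C in darkness. Pin-transferred compounds met GST-Six1 and His-Eya2 protein (5X stock 250 nM/500 nM) plus glutathione donor and Ni-chelate acceptor beads (5X, 50 ug/mL).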
HP1b chromo inh – HTS for Inhibitors of HP1-beta Chromodomain Interactions with Methylated Histone Tails; Potency, µM (doses to about 114 µM), inactives show at the highest dose activity change, negative = inhibition, actives largely listed as inhibitors; AID 540317, 2011; Chromobox protein homolog 1 (Homo sapiens), P83916; 0.56% of 390,000 active; AlphaScreen HP1-beta / biotin-H3K9me3 peptide binding; note: potency is the fitted concentration of half-maximal effect; nearly all actives have a fitted effect of over 70% in size
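Compound inhibition of the preformed complex between 50 nM HP1-beta and 50 nM biotinylated H3K9me3 peptide was read by AlphaScreen. Buffer was PBS pH 7.4 with 0.01% Tween-20. Incubations ran 30 min at room temperature, with 10 ug/mL donor/acceptor beads.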
CtBP-E1A inh – qHTS Assay for Inhibitors of the CtBP/E1A Interaction. CtBP / adenovirus E1A interaction (AlphaScreen). activity change, % (no concentration beside the values). 0.49% of 340,000 active. AID 651724, 2012. AlphaScreen GST-E1A/His-CtBP binding, 1536-well; active compounds read low; in the data active = activity change below about -65%; inconclusive = mostly about -30% to -63%; note: % is set by controls: 0 for no effect and ±100 for the full control effect
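Steps: dispense buffer (Tris pH 8.0, NaCl 300 mM, TCEP 1 mM, BSA, Tween 20); add 5X protein mix (GST-E1A, His-CtBP, 125 nM each); pin 23 nL compound; 2 h at 37 °C, dark; add 5X beads (50 ug/mL); 1 h; read.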
Starred values were filed as active, the others as inactive; ? = inconclusive; . = no result given; [ ] = dose if it differs, or a comment. An excerpt weighted towards active compounds, which were near 10% of everything screened. Unless noted, calls come from the whole dose curve; as a rule, active = well fitted inhibition curve with a large enough effect; inconclusive = small, poorly fitted or top-dose-only effect; inactive = no such curve, though single readings can be large or run the other way.

SMILES	JMJD2A Tudor inh	G9a block	BAZ2B inh	Six1-Eya2 inh	HP1b chromo inh	CtBP-E1A inh
COc1cc(C(=O)Nc2ccc(C)cc2)c(-n2cnnn2)cc1OC	12.0%	.	2.9%	2.8	51.8%	9.9
Fc1cccc(-c2nnn3c2nc(NC2CCCCC2)c2ccccc23)c1	57.3%	16.8%[59 µM]	52.3%	.	164.7%	.
N#Cc1c(N2CCN(C(=O)c3ccco3)CC2)nc(-c2ccccc2)c2c1CCCC2	-14.1%	-33.4%[59 µM]	-10.7%	-6.0	14.0%	0.0
O=C(COc1ccccc1)NCC(c1cccs1)S(=O)(=O)c1ccc(Cl)cc1 (stereo unspecified)	17.8µM*	10µM*	-11.0%	.	14.1µM*	.
COc1ccc(S(=O)(=O)NNC(=O)C(=O)NNc2ccccn2)cc1	-23.5%	28.0%	?	-90.8*	55.3%	?
O=C(c1cc(C(F)(F)F)cc(C(F)(F)F)c1)N1CCC2(CCCN(c3ccncc3)C2)CC1	.	5.6%[12.7 µM]	.	.	.	.
Cc1cc(C(=O)CSCCCn2c(=O)[nH]c3ccccc32)c(C)n1C	50.1µM*	10.2%[12.7 µM]	?	-1.9	-15.2%	-11.0
CCCC(=O)N1CCC1(C)C(=O)Nc1cc(OC)c(OC)c(OC)c1 (stereo unspecified)	.	.	.	0.2	.	5.4
COc1cc(-c2nc3ccc4ccccc4c3c3c2CCC3)cc(OC)c1OC	-7.4%	28.0%[12.7 µM]	-4.1%	-0.7	42.6%	3.0
CCCn1c(SC(C)C(=O)O)nc2ccccc21 (stereo unspecified)	?	-39.2%[12.7 µM]	?	10.5	63.4%	2.4
COc1ccc2[nH]c3c(=O)n(CCCCC(=O)NCCC(C)C)c(=S)[nH]c3c2c1	?	3.2%	-5.6%	-2.4	27.8%	.
Cc1ccc(-c2nc(S(=O)(=O)c3ccc(Cl)cc3)c(N3CCCCC3)o2)cc1	-33.7%	2.82µM*	?	.	?	.
CCC1(C)Cc2c(sc3nc(NN)n(C)c(=O)c23)CO1 (stereo unspecified)	-12.8%	44.7µM*	15.1%	?	1.1%	?
Cn1c(N)c(C(=O)COC(=O)C2(c3ccc(Cl)cc3)CCCC2)c(=O)n(C)c1=O	3.16µM*	-1.9%[12.7 µM]	-5.6%	-2.0	-5.7%	3.0
O=C(/C=C/Nc1ccccc1F)c1cccs1	-7.6%	31.6µM*	0.9%	4.0	27.6%	-12.0
CC(C)(C)OC(=O)N[C@@H](Cc1ccccc1)c1nnc(SCC(N)=O)o1	-21.7%	?	-10.3%	1.3	39.4%	.
O=C1c2sc3nc4ccccc4n3c2C(=O)N1c1ccccc1Cl	-25.5%	1.41µM*	?	-3.0	?	-9.8
CCOc1cccc(=O)c2c(C)n(-c3ccc(C(=O)O)cc3)c(C)c12	?	.	50.1µM*	-27.5	?	-4.2
Cc1cnn(-c2ccc3nnc(-c4ccc(Cl)cc4)n3n2)c1	-12.9%	-0.3%	3.2%	-5.5	47.6%	0.1
CC(C(=O)N1c2ccccc2CC1C)N1CCN(S(=O)(=O)c2ccccc2F)CC1 (stereo unspecified)	3.55µM*	?	28.2µM*	-14.4	?	-15.7
C=CCOc1cccc(C(=O)N2CCCC(CCC(=O)NCc3ccccc3F)C2)c1 (stereo unspecified)	-2.8%	.	-0.4%	1.8	28.6%	0.1
COc1cccc(C2C3(C#N)C(N)=NC(OC)(OC)C23C#N)c1 (stereo unspecified)	-3.8%	19.8%	0.3%[57.1 µM]	-5.5	19.5%	-0.3
O=S(=O)(c1ccc(F)cc1)N1CCN(CC2CC3C=CC2C3)CC1 (stereo unspecified)	11.2µM*	22.4µM*	50.1µM*	-2.3	?	7.8
Oc1c(Cl)cc(Cl)cc1C=Nc1ccc(N2CCOCC2)cc1	-2.7%	?	-21.4%	0.5	32.3%	2.7
CC1Nc2nc(N(C)C)[nH]c(=O)c2NC1C (stereo unspecified)	28.2µM*	3.16µM*	?	-26.7	61.5%	0.6
SMILES	JMJD2A Tudor inh	G9a block	BAZ2B inh	Six1-Eya2 inh	HP1b chromo inh	CtBP-E1A inh
O=C1CCC/C(=N\NC(=O)c2ccc(NS(=O)(=O)c3ccc(Br)cc3)cc2)C1	-3.4%	79.4µM*	-5.9%	2.9	37.3%	5.6
Cc1sc2nc(CSCC(=O)Nc3c(F)cccc3F)[nH]c(=O)c2c1C	-12.4%	14.6%[2.33 µM]	8.7%	0.4	38.2%	1.0
CCN1CCN(CCC(=O)Nc2cc(C)ccc2C)CC1	-10.3%	4.8%	-0.6%	0.6	31.6%	5.8
COc1ccc(CNc2nc(-c3ccccc3)nn2S(=O)(=O)c2ccccc2)cc1	26.1%	29.4%[59 µM]	31.1%	.	86.9%	.
CCc1ccc(NC(=O)CCS(=O)(=O)c2cccc3nsnc23)cc1	-18.0%	39.8µM*	-7.2%	-1.9	8.9%	-1.6
CCCCC/C=C\C\C=C/C=C/C=C/[C@@H](SCC(NC(C)=O)C(=O)O)[C@@H](O)CCCC(=O)O (stereo partly specified)	.	12.5%[59 µM]	.	.	.	.
O=C(COc1cccnc1[N+](=O)[O-])NCCc1ccccc1	-17.8%	-1.4%	0.7%	-8.4	18.2%	-16.9
N#Cc1c(C(F)(F)F)cc(-c2cccc(Cl)c2)[nH]c1=O	?	20.4%[59 µM]	25.5%	1.5	97.7%	3.2
CC(C)(C)NC(=O)Cn1c(SCC(N)=O)nc2ccccc21	20µM*	-7.4%[0.0925 µM]	8.4%	-2.6	-8.8%	0.4
Cc1ccc(Sc2c(C)nn(-c3ccccc3)c2OC(=O)CC(C)C)cc1	15.7%	8.91µM*	7.5%	.	76.7%	.
COc1ccc(N2CCN(C(=O)CCC(=O)c3cc(C)sc3C)CC2)cc1	?	50.1µM*	?	-19.5	-10.5%	-14.3
Cc1cc(-c2nnc3n2N=C(c2ccccc2)CS3)n[nH]1	?	44.7µM*	-21.8%	?	14.7%	?
CCOC(=O)Cc1cc(=O)n2[nH]c(C)cc2n1	15.8µM*	-23.9%[59 µM]	?	2.6	11.2%	-0.4
Oc1cccc(-c2nc(-c3cccs3)c(-c3cccs3)[nH]2)c1	?	?	39.8µM*	.	-1.8%	.
Cc1cc(NC(=O)c2cc(-c3ccccn3)nc3ccccc23)no1	-22.7%	10.0%[59 µM]	3.0%	-19.4	35.7%	8.7
CCOC(=O)c1c(C)[nH]c(N=Nc2ccccc2)c1C	56.2µM*	39.8µM*	35.5µM*	?	39.8µM*	-28.7
